Most compounds without a hit are left out; they make up all but 5.7% or so of the library.
B2AR arrestin = agonists driving beta-arrestin recruitment to human beta2-adrenergic receptor; P07550; 330,000 tested, 0.02% active; beta-arrestin recruitment to beta2AR, cell-based reporter; AID 492947; Potency, µM (series often up to 46.1 µM), most hits filed as activators; further: nearly all actives have a fitted effect of over 65% in size
Gal4-VP16 FLuc = inhibits Gal4-VP16 luciferase reporter, ROR gamma counter-screen. AID 2546. Drosophila S2 Gal4-VP16 UAS-luciferase, luminescence, 20 h. 310,000 tested, 3.5% active. Potency, µM (highest dose often 53.6 µM), hits mostly inhibitors;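 further: Gal4-VP16 expression switched on by copper sulfate through the metallothionein promoter; nearly all actives have a fitted effect of over 50% in size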
RORg inh = inhibitors of mouse ROR gamma transcriptional activity; Drosophila S2 Gal4-RORgamma UAS-luciferase reporter, 20 h; P51450; 310,000 tested, 5.4% active; Potency, µM (top dose mostly 53.6 µM), actives largely listed as inhibitors; further: nearly all actives have a fitted effect of over 60% in size
Target sequence (P51450 whole entry, looked up, the tested form may be a part): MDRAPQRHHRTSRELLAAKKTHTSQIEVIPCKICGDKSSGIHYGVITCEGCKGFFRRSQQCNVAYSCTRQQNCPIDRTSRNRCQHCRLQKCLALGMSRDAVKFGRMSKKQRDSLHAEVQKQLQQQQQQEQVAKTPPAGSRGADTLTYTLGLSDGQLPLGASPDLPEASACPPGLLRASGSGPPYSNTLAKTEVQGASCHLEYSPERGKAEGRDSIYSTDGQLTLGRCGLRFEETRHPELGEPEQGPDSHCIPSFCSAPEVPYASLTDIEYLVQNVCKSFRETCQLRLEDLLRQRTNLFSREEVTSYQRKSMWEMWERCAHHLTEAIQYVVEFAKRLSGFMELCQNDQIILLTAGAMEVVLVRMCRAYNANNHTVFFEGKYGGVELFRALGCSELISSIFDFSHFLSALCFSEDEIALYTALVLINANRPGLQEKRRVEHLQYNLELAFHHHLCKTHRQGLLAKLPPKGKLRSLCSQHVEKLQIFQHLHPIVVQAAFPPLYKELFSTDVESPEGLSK
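A Gal4/UAS one-hybrid system in insect cells: metallothionein-promoter Gal4–ROR gamma fusion plus Photinus luciferase reporter. Copper sulfate 700 uM final, 20 hr ambient incubation, luminescent detection after 10 min with reagent.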
NPSR antagonist = antagonists of human neuropeptide S receptor cAMP signaling | Q6W5P4 | CHO-NPSR cells, cAMP TR-FRET, antagonist mode | Potency, µM (doses to about 38.3 µM), actives largely listed as inhibitors | 220,000 tested, 1% active | AID 1461; further: nearly all actives have a fitted effect of over 50% in size
Large screens that a line does not name were inactive. The call rests on the fitted dose curve; in most records, active means well fitted curve in the direction sought with a large enough effect; inconclusive means small, poorly fitted or top-dose-only effect, or another doubt; inactive means no such curve, though single readings can be large; an effect the other way counts as inactive or inconclusive.

Cc1csc(NC(=O)C(NS(=O)(=O)c2ccc(Br)s2)c2ccccc2)n1 (stereo unspecified)	Gal4-VP16 FLuc inconclusive, RORg inh 13µM
Cc1cc(-c2c(C)[nH]n(-c3ccc(Cl)cc3)c2=O)n[nH]1	Gal4-VP16 FLuc 0.63µM, RORg inh 0.11µM, NPSR antagonist inconclusive
CC(C)C(=O)Nc1nnc(CCc2ccccc2)s1	none (no result: NPSR antagonist)
COC(=O)N/N=C/c1ccc(-c2cccc(Cl)c2)o1	none
COc1ccccc1OCCn1c(=S)[nH]c2ccccc21	Gal4-VP16 FLuc 10µM, RORg inh 10µM (no result: NPSR antagonist)
Cc1cccc(C(=O)N/N=C/c2ccccn2)c1	Gal4-VP16 FLuc 14.1µM, RORg inh 6.31µM
CC(=O)OC[C@@H]1O[C@@H](O/N=C2/C[C@@H](O)[C@@H](O)[C@@H]3[C@@H]4C(=O)N(c5cccc(Oc6ccccc6)c5)C(=O)[C@H]4CC[C@@H]23)[C@H](OC(C)=O)[C@H](OC(C)=O)[C@@H]1OC(C)=O	none (no result: B2AR arrestin, NPSR antagonist)
Cc1onc(-c2ccccc2Cl)c1C(=O)NC(=S)Nc1ccc(C(C)(C)C)cc1	Gal4-VP16 FLuc 13µM, RORg inh 7.9µM
Fc1cccc(CNc2ncnc3ccc(-c4cccnc4)cc23)c1	none (no result: Gal4-VP16 FLuc, RORg inh, NPSR antagonist)
COc1ccccc1/C=C/C=N/NC(=O)c1cc(-c2ccco2)[nH]n1	Gal4-VP16 FLuc inconclusive, RORg inh 11.2µM
O=C(Nc1ccc(-c2nc3ccccc3s2)cc1)C1=COCCO1	Gal4-VP16 FLuc 4.5µM, RORg inh 2µM
Nc1c(-c2ccccc2)nc(Cl)nc1-c1ccccc1	none
Cc1csc(NC(=O)c2cn3ccccc3n2)n1	Gal4-VP16 FLuc 7.94µM, RORg inh 5.01µM
OCCC1CN(Cc2nc3ccccc3s2)CCN1CCc1ccccc1 (stereo unspecified)	none
COc1ccc(NC(=S)NCCCCCC(=O)C[N+](=O)[O-])cc1	Gal4-VP16 FLuc inconclusive, RORg inh 4.5µM
C/C(=N\NC(=O)c1ccccc1O)c1ccc(NC(=O)c2ccccc2)cc1	Gal4-VP16 FLuc inconclusive, RORg inh inconclusive (no result: NPSR antagonist)
CC(C)=CCC/C(C)=C/CO/N=C1/C[C@@H](O)[C@@H](O)[C@@H]2[C@H]3C(=O)N(c4ccc(F)cc4F)C(=O)[C@@H]3CC[C@@H]12	none (no result: B2AR arrestin, NPSR antagonist)
Cc1c(N/N=C(\C#N)C(=O)c2ccccc2)c(=O)n(-c2ccccc2)n1C	Gal4-VP16 FLuc inconclusive, RORg inh 16µM
Cc1ccc(OCc2nc(-c3cccs3)no2)c([N+](=O)[O-])c1	RORg inh inconclusive
CCOc1cccc(-c2c(C(=O)N/N=C/c3ccncc3)nnn2-c2nonc2N)c1	none (no result: NPSR antagonist)
CCN(CC)CCn1c(=S)[nH]c2ccc(Br)cc2c1=O	Gal4-VP16 FLuc 13µM, RORg inh 11µM
O=C(Nc1nc(=O)c2ccccc2s1)c1ccc(Cl)cc1	RORg inh 3.16µM, NPSR antagonist inconclusive
CCn1ccnc1CNC(=O)CC1C(=O)NCCN1Cc1ccccc1F (stereo unspecified)	none
Cc1ccc(S(=O)(=O)c2ccc([N+](=O)[O-])cn2)cc1	Gal4-VP16 FLuc 3.5µM, RORg inh 3.2µM (no result: NPSR antagonist)
CC(C)S(=O)(=O)C/C(N)=N/OC(=O)c1cc(Cl)cc(Cl)c1	none
Cc1ccc(NC(=O)CCC(=O)N/N=C/c2ccccc2O)cc1	Gal4-VP16 FLuc 11µM, RORg inh 4µM (no result: NPSR antagonist)
Nc1nc(-c2ccccc2)c(-c2ccccc2)n1N	Gal4-VP16 FLuc 1.4µM, RORg inh 0.4µM (no result: NPSR antagonist)
CC(C(=O)N1CCN=C1c1ccccc1)N1C(=O)c2ccccc2C1=O (stereo unspecified)	none
COc1ccccc1NC(=S)NCc1ccccc1Cl	Gal4-VP16 FLuc 7.1µM, RORg inh 8.9µM (no result: NPSR antagonist)
S=c1[nH]nc(CSCc2ccccc2Cl)n1-c1ccccc1	Gal4-VP16 FLuc 6.3µM, RORg inh 1µM
COc1ccc(NC(=O)c2ccc3c(=O)n(Cc4ccco4)c(=S)[nH]c3c2)c(OC)c1	RORg inh inconclusive
CC(C)CC(=O)OCc1cn(-c2ccccc2)nn1	none
O=C1C(Cc2ccc(O)cc2)NC(=S)N1C1CCCCC1 (stereo unspecified)	none
O=[N+]([O-])c1cc(/C=N/NC(=S)Nc2ccccc2Cl)ccc1Cl	Gal4-VP16 FLuc 3.5µM, RORg inh 3.2µM
CC(C)Oc1ccc(CCc2n[nH]c(=S)n2-c2ccccc2)cc1	RORg inh 7.1µM
COc1cc(CNCCc2ccc(F)cc2)ccc1OCc1ccc(Cl)nc1	RORg inh 2.2µM
C=CCn1c(N)cc(=O)nc1SCC(=O)NC(C)c1ccccc1 (stereo unspecified)	Gal4-VP16 FLuc 18µM
Cc1nn2c(N)c(C#N)cnc2c1-c1ccc(Cl)cc1	NPSR antagonist 7.9µM
CC(C)C(C(=O)NC1CCCC1)N(CC1CCCO1)C(=O)CNS(=O)(=O)c1ccccc1 (stereo unspecified)	none (no result: NPSR antagonist)
Cc1ccc(-n2c(-c3ccccc3)c[n+]3c2CCc2ccccc2-3)c(C)c1	Gal4-VP16 FLuc 7.1µM, RORg inh inconclusive
COc1ccc(-c2nc3cnc(OC)nc3n(Cc3cccc(OC)c3)c2=O)cc1	none (no result: B2AR arrestin, NPSR antagonist)
CCCCNC(=S)NNC(=O)c1csc2c1CCC(C)C2 (stereo unspecified)	RORg inh inconclusive
COc1cc2[nH]c(=S)n(C3CC3)c(=O)c2cc1OC	Gal4-VP16 FLuc 18µM, RORg inh 3.5µM
COCCNC(=S)NC(=O)CC12CC3CC(CC(C3)C1)C2	Gal4-VP16 FLuc inconclusive, RORg inh 2.51µM
Cc1ccc(OCCCC(=O)Nc2nc3ccccc3[nH]2)cc1	RORg inh 6.31µM
COc1ccccc1-n1c(=O)c(C#N)c(-c2ccc([N+](=O)[O-])cc2)c2cc(C(=O)c3cc(F)ccc3O)cnc21	none
COc1cc(C=O)c([N+](=O)[O-])cc1OC	none (no result: B2AR arrestin, NPSR antagonist)
CCOc1ccc(NC(=S)N2CCCN(Cc3cccc(Cl)c3)C2)cc1	RORg inh inconclusive
Cc1c(Nc2cc(Cl)c3nonc3c2[N+](=O)[O-])c(=O)n(-c2ccccc2)n1C	Gal4-VP16 FLuc 4µM, RORg inh 4µM, NPSR antagonist 6.3µM
C=C(C)C1(O)OC(=O)C=C1OC (stereo unspecified)	Gal4-VP16 FLuc 11.2µM, RORg inh 12.6µM
COc1ccc2[nH]cc(CCNc3nc(-c4cccnc4)nc4ccccc34)c2c1	none (no result: B2AR arrestin, NPSR antagonist)
Oc1cccc2ccc(/C=C/c3cccs3)nc12	Gal4-VP16 FLuc inconclusive, RORg inh 13µM
CCn1c(-c2csc3c2CCCC3)n[nH]c1=S	Gal4-VP16 FLuc 4.5µM, RORg inh 4µM
COc1ccc(N2CCN(C(=O)CN3C(=O)NC(C)(C4CC4)C3=O)CC2)cc1 (stereo unspecified)	none (no result: Gal4-VP16 FLuc, RORg inh, NPSR antagonist)
COc1cccc(OCCn2cc(/C=N/NC(=O)c3ccncc3)c3ccccc32)c1	Gal4-VP16 FLuc 10µM, RORg inh inconclusive

Screens (PubChem)
